Results on nine compounds are retold here after PubChem BioAssay (NCATS).

Experiment [1] can be described thus: Drug repurposing screens with cells derived from glioblastoma tumor samples (AID 1345199). Also: nearly all actives have a fitted effect of over 40% in size. Also: potency is read from the fitted curve at half-maximal effect. As to activity, negative = cell killing: % is scaled to controls: 0 for no effect and ±100 for the full control effect. The settings on record: GBM patient neurospheres viability, ATP luminescence, 48 h. A digest of the protocol:
(§1)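 Four patient lines of CD133+ GBM neurospheres were screened at several concentrations; hits were retested in those lines plus three slower-growing GBM lines, using 48-hour treatment and ATP-based viability.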

In experiment [2] the test system is astro (control astrocytes). The experiment is described as above. The settings on record: viability, ATP luminescence, 48 h; series mostly up to 45.9 µM. In short, it runs like this: as §1
The target of experiment [3] is Nuclear receptor subfamily 1 group I member 2 (Rattus norvegicus) (UniProt Q9R1A7). As to the kind of experiment: qHTS assay for small molecule activators of the rat pregnane X receptor (rPXR) signaling pathway (AID 651751; call rule not given here; also: 0% is about no effect). The settings on record: rPXR reporter cells, luciferase (One-Glo), 24 h. For orientation: qHTS replaces the single test concentration by a dilution series.
Nuclear receptor subfamily 1 group I member 2 (Rattus norvegicus), sequence (Q9R1A7 whole entry, looked up): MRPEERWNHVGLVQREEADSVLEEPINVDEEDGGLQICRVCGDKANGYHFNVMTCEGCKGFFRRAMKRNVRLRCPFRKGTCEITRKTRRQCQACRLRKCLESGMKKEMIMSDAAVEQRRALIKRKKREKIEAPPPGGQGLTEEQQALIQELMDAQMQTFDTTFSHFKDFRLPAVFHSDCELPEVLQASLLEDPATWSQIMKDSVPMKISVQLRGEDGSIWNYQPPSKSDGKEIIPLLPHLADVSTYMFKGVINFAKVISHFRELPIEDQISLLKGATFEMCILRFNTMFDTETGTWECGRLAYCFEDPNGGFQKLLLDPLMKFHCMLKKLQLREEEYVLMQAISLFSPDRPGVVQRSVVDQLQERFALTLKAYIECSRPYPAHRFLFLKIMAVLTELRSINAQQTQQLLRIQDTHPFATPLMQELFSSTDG

The nature of experiment [4]: qHTS assay for small molecule activators of the human pregnane X receptor (PXR) signaling pathway (AID 720659; call rule not given here; also: 0% is about no effect). The settings on record: DPX-2 HepG2 CYP3A4-luciferase, 24 h; series mostly up to 92.3 µM.
Where [5] appears, read: at 45.9 µM (top of the series), tumour line B.
Where [6] appears, read: at 45.9 µM (top of the series), tumour line D.
[7] abbreviates: at 46 µM (top of the series), tumour line A.
The mark [8] stands for this setting: at 46.1 µM (top of the series), tumour line C.

Each structure is given as a SMILES string. Where “and” joins values, the source holds several entries; their conditions need not be identical. Equal values may be shown once. Values without a mark were called inactive. Inconclusive results are not listed. Calls of active or inactive are those of the source. Unless noted, calls follow the shape of the dose curve; as a rule, active = well fitted inhibition curve with a large enough effect; inconclusive = small, poorly fitted or top-dose-only effect; inactive = flat fitted curve, though single readings scatter.

Turning to `N[C@@H](Cc1ccc(O)cc1)C(=O)O`, the activity, negative = cell killing in experiment [1] (setting [5]) is -2.51%; in experiment [1] (setting [6]), -14.6%; in experiment [1] (setting [7]), -11%; in experiment [1] (setting [8]), 37.9%. Further, in experiment [2], the compound was classed as inactive.
As for `O=C(O)/C=C/c1ccc(Cn2ccnc2)cc1`, the activity, negative = cell killing is 0.197% in experiment [1] (at 20 µM (top of the series), tumour line C); -8.95% in experiment [1] (at 21.2 µM (top of the series), tumour line B); -11.8% in experiment [1] (at 21.2 µM (top of the series), tumour line D); -28.4% in experiment [1] (at 21.3 µM (top of the series), tumour line A). In experiment [2], the result was inactive.
For `COc1ccccc1OC(=O)Oc1ccccc1OC`, the activity, negative = cell killing in experiment [1] (setting [5]) is -6.75%; in experiment [1] (setting [6]), -3.45%; in experiment [1] (setting [7]), -34.8%; in experiment [1] (setting [8]) it was -5.39%. In experiment [2], the compound was called inactive.
For the compound `CCCC(O)C(CC)CO` (stereo unspecified), the activity, negative = cell killing in experiment [1] (setting [5]) is -12.1%; in experiment [1] (setting [6]) it was -1.2%; in experiment [1] (setting [7]) it was -19.9%; in experiment [1] (setting [8]), 1.39%. Further, the compound was classed as inactive in experiment [2] and in experiment [4]. Also, the max response in experiment [3] was 7.37%.
Take `CC(C(=O)O)c1ccc2c(c1)Cc1cccnc1O2` (stereo unspecified): the activity, negative = cell killing was 1.78% in experiment [1] (setting [5]), -8.91% in experiment [1] (setting [6]), -13.1% in experiment [1] (setting [7]) and -25.1% in experiment [1] (setting [8]). Moreover, the call in experiment [2] was inactive.
`CN1CCCN=C1COC(=O)C(O)(c1ccccc1)C1CCCCC1` (stereo unspecified): the values for the activity, negative = cell killing in experiment [1] (setting [5]), in experiment [1] (setting [6]) and in experiment [1] (setting [8]) were -22.5%, -25.7% and -4.53%, respectively. Besides, in experiment [1] (tumour line A), the Potency is 11.2 µM (active). Further, the compound was called inactive in experiment [2].
For the compound `C=CCNC(N)=S`, the activity, negative = cell killing is -3.35% in experiment [1] (setting [5]), -8.91% in experiment [1] (setting [6]), -13.7% in experiment [1] (setting [7]) and -3.97% in experiment [1] (setting [8]). Moreover, the outcome in experiment [2] and in experiment [4] was inactive. Also, in experiment [3], the max response is -5.15%.
As to `CCN(CC)C(=O)c1cccc(C)c1`, the activity, negative = cell killing in experiment [1] (setting [5]) is -13.5%; in experiment [1] (setting [6]), -4.13%; in experiment [1] (setting [7]) it was -18.8%; in experiment [1] (setting [8]) it was -13.4%. Besides, the call in experiment [2] and in experiment [4] was inactive. Also, the max response in experiment [3] is 1.44% and 0.626%.
For the compound `CCOC(N)=O`, the activity, negative = cell killing was -14.9% in experiment [1] (setting [5]), 19.2% in experiment [1] (setting [6]), -11.2% in experiment [1] (setting [7]) and -16.1% in experiment [1] (setting [8]). Also, the call in experiment [2] was inactive.
